SW480 rerep: inducers of DNA re-replication in SW480 colon cancer cells. Potency, µM (highest dose often 46.1 µM), inactives show at the top dose re-replication activation, actives largely listed as activators. SW480 DNA re-replication, Hoechst DNA content imaging, 48 h. 340,000 compounds, 1.8% hits; also: % of control where 0% means no effect; nearly all actives have a fitted effect of over 55% in size
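Hoechst fluorescence of nuclei (405 nm excitation, 500-530 nm emission) measured by plate-scanning imager after 48 hr compound exposure at 37 C; re-replication scored as increased number of nuclei with elevated intensity.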
KB-V1 MDR tox: kills drug-selected multidrug resistant KB-V1 cells. Potency, µM (top dose mostly 46.1 µM), usual class: cytotoxic. AID 1347076. KB-V1 MDR cells viability, CellTiter-Glo, 72 h. 400,000 compounds, 3.4% hits; also: % is scaled to controls: 0 for no effect and ±100 for the full control effect; nearly all actives have a fitted effect of over 60% in size
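Readout: CellTiter-Glo luminescence, 10 min after addition. Cells: KB-V1 MDR subline, 72 h at 37 degrees C with compound. Analysis: corrected, normalized data fitted to concentration-effect curves.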
KB-3-1 tox: KB-3-1 parental cell cytotoxicity; 400,000 compounds, 1.4% hits; KB-3-1 viability, CellTiter-Glo ATP luminescence, 72 h; Potency, µM (doses to about 46.1 µM), actives largely listed as cytotoxic; also: % is scaled to controls: 0 for no effect and ±100 for the full control effect; nearly all actives have a fitted effect of over 60% in size
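72 h, 37 °C compound treatment of KB-3-1 parental cells; CellTiter-Glo added, 10 min, luminescence read. Data corrected against DMSO-only plates and normalized before curve fitting.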
MCF10A rerep: inducers of DNA re-replication in MCF 10A breast cells; MCF 10A DNA re-replication, Hoechst nuclear intensity, 48 h; Potency, µM (highest dose often 46.1 µM), for inactives: top-dose activity, positive = re-replication, most hits filed as activators; 350,000 compounds, 2.9% hits; also: % of control where 0% means no effect; nearly all actives have a fitted effect of over 50% in size
RORg inh: ROR gamma (mouse) transcription inhibition. Drosophila S2 Gal4-RORgamma UAS-luciferase reporter, 20 h. Potency, µM (series often up to 53.6 µM), without a hit: at the highest dose activity change, negative = inhibition, actives largely listed as inhibitors. 310,000 compounds, 5.4% hits. AID 2551; also: % is scaled to controls: 0 for no effect and ±100 for the full control effect; nearly all actives have a fitted effect of over 60% in size
Target sequence (P51450 whole entry, looked up, the tested form may be a part): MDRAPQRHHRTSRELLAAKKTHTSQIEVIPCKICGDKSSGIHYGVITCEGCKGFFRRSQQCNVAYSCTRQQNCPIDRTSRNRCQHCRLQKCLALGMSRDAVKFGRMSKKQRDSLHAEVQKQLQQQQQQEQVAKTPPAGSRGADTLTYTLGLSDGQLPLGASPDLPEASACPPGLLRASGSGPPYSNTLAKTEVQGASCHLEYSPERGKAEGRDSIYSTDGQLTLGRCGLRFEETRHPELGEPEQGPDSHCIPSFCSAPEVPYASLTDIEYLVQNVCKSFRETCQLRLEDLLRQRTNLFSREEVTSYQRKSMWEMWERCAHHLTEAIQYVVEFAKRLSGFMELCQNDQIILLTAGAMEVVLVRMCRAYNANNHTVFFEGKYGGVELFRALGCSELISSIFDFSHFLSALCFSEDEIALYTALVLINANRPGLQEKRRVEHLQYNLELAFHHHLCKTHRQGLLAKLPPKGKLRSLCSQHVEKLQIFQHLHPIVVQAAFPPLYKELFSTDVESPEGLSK
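Stable Schneider cell line, Gal4 DNA-binding domain fused to ROR gamma, UAS-luciferase. Cmpd 1 hr RT → CuSO4 700 uM final → 20 hr RT → luciferase reagent 10 min → luminescence.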
VP16 counter: Gal4-VP16 reporter inhibition counter-screen; Drosophila S2 Gal4-VP16 UAS-luciferase, luminescence, 20 h; Potency, µM (top dose mostly 53.6 µM), without a hit: at the highest dose activity, negative = inhibition, most hits filed as inhibitors; 310,000 compounds, 3.5% hits;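 also: Gal4-VP16 expression switched on by copper sulfate through the metallothionein promoter; % is scaled to controls: 0 for no effect and ±100 for the full control effect; nearly all actives have a fitted effect of over 50% in size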
* hit, by the source's call; i = inactive; ? = inconclusive; . = no result given; [ ] = dose if it differs, or a comment. A selection: hits, their analogues and other compounds. The true share with any hit is near 10%. Calls follow the shape of the dose curve; as a rule, active = well fitted curve in the direction sought with a large enough effect; inconclusive = small, poorly fitted or top-dose-only effect, or another doubt; inactive = no such curve, though single readings can be large; an effect the other way counts as inactive or inconclusive. Potency is read from the fitted curve at half-maximal effect.

SMILES	SW480 rerep	KB-V1 MDR tox	KB-3-1 tox	MCF10A rerep	RORg inh	VP16 counter
O=C(N/N=C/c1cccn1-c1ccc(O)cc1)c1cccc2ccccc12	?	i	i	?	17.8µM*	15.8µM*
CC(C)Oc1ccc(CN2CCC2(C)C(=O)Nc2cccc3cccnc23)cc1 (centres undefined)	.	?	i	.	.	.
CN1CCc2c(sc3c2C(=O)NC(c2ccco2)N3)C1 (centres undefined)	0.2%	i	i	5.6%	-21.8%	-11.1%
COc1ccc(CNC(=S)NCc2ccc(F)cc2)cc1	-3.0%	i	i	-17.2%	11.2µM*	?
Cc1ccc(-n2nc(C)c3c(C(=O)NCCc4ccc(S(N)(=O)=O)cc4)cc(C)nc32)cc1	.	?	i	.	.	.
COCCn1c(SCC(=O)c2ccc(C)cc2C)nc2cc(C(=O)NC3CCCC3)ccc2c1=O	.	i	i	.	.	.
Cc1onc(-c2ccccc2Cl)c1C(=O)N/N=C(\N)COc1ccc(Cl)cc1	-0.8%	14.6µM*	?	15.3%	0.447µM*	1µM*
CC(=O)N1CCN(C2=Nc3cccc4cccc2c34)CC1	-1.5%	i	i	-0.8%	28.1%	-3.8%
COc1ccc(OC)c(CNC(=O)c2ccc(C)c(NC(=O)c3nsc4ccccc34)c2)c1	.	i	i	.	.	.
Cc1nc2ccccn2c1-c1csc(NCc2ccco2)n1	-7.7%	?	i	10.5%	11.2µM*	?
CCOC(=O)Cn1c(=O)n(C2CCCCC2)c2nc(-c3ccc(C(C)C)cc3)nc(C(N)=O)c21	.	i	?	.	.	.
CSc1ccc(/C=N/NC(=O)c2ccc(C)c(C)c2)cc1	18.2%	?	i	?	?	?
CCOCCn1c(COc2ccccc2)nc2ccccc21	-11.4%	?	i	23.7%	?	-6.3%
Cc1ccccc1CSCC(=O)Nc1c(C)n(C)n(-c2ccccc2)c1=O	-8.8%	18.4µM*	i	1.8%	-0.1%	-2.6%
NCC1CCC(N)C(O[C@@H]2C(O)[C@H](O[C@H]3OC(CO)C(O)C(N)C3O)[C@@H](N)C[C@H]2N)O1 (some centres undefined)	-3.8%	.	.	0.6%	-10.4%	5.7%
CN(C)c1ccc(/C=C/C(=O)Nc2cccc([S+](=O)([O-])Nc3ccccc3F)c2)cc1	.	i	i	.	.	.
O=C(CSC(=S)N1CCCC1)NCCc1ccccc1	6.2%	i	?	-1.1%	.	.
CCn1cc(C(=O)OCC(=O)c2cc(C)n(-c3cccc(C(F)(F)F)c3)c2C)c(=O)c2ccc(C)nc21	-52.6%	23.1µM*	i	11.9%	42.4%	?
CCOc1ccc(CNC(=O)c2ccc(-c3nc(CS(=O)(=O)c4ccccc4)c(C)o3)cc2)cc1	.	?	i	.	.	.
O=C(CSC(=S)N1CCCCC1)Nc1nc(-c2ccccc2)c(-c2ccccc2)o1	12.3%	23.1µM*	i	5.8%	5.62µM*	?
Oc1c(C(Nc2nc3ccccc3s2)c2ccco2)ccc2cccnc12 (centres undefined)	?	?	i	?	2.51µM*	5.62µM*
CS(=O)(=O)Nc1cccc(C2=NN(C(=O)c3ccco3)C(c3ccco3)C2)c1 (centres undefined)	?	i	?	?	30.3%	3.5%
COc1cccc(CNC(=O)CCl)c1	-1.5%	i	i	-2.0%	-17.9%	-10.5%
O=C(CN1CCOCC1)N1CCN(c2nnc(-c3ccccc3)c3ccccc23)CC1	1.4%	i	i	-1.6%	-1.5%	-2.4%
C/C(=N\Nc1ccccn1)c1ccc(C(C)C)cc1	0.6%	?	i	-0.9%	3.98µM*	11.2µM*
SMILES	SW480 rerep	KB-V1 MDR tox	KB-3-1 tox	MCF10A rerep	RORg inh	VP16 counter
CCOP(=O)(OCC)C(Nc1ccccc1)c1ccc2c(c1)OCO2 (centres undefined)	-24.8%	?	i	-0.1%	13.8%	-5.3%
COc1ccc2[nH]cc(CCNC(=O)/C=C/[C@H]3O[C@@H](n4cc(C)c(=O)[nH]c4=O)C[C@@H]3O)c2c1	.	i	i	.	.	.
COc1ccc(Cn2c(C(=O)O)c(CNCc3ccc(C)o3)c3ccc(OC)cc32)cc1	.	i	8.2µM*	.	.	.
Cc1nc([N+](=O)[O-])c(NCCO)n1Cc1ccccc1	-4.4%	i	i	-6.3%	-0.4%	1.0%[10 µM]
O=C(NNC(=O)C12CC3CC(CC(O)(C3)C1)C2)c1ccccc1O	16.4µM*	i	?	2.7%	-37.3%	1.1%
CCOC(=O)c1cnn(-c2cccc(F)c2)c1C1CCNCC1	.	i	i	.	.	.
Cc1ccc(SC[C@H](c2ccccc2)N2CCN(CCc3ccccc3)CCC2=O)cc1	0.4%	i	i	8.2µM*	34.1%	-2.9%
COc1ccc2cc(C(=O)N/N=C/c3sc4ccccc4c3O)ccc2c1	?	23.1µM*	13µM*	?	3.55µM*	?
COC(=O)C[C@H]1C=C[C@H](NC(=O)Nc2ccccc2F)[C@@H](CO)O1	.	i	i	.	.	.
O=C(N/N=C/c1cn(Cc2ccccc2)c2ccccc12)c1cccnc1	-0.3%	i	i	-0.8%	7.08µM*	8.91µM*
COc1ccc(NC(=S)Nc2ccc(OC)cc2OC)c(OC)c1	-5.2%	i	i	-7.7%	?	?
COc1ccc(OCc2cc(C(=O)NC(C)Cc3cccnc3)no2)c(Cl)c1 (centres undefined)	8.2µM*	?	i	9.4%	?	-1.2%
O=C(Nc1ncc(Cc2ccccc2Cl)s1)C1=NCCN1	4.9%	i	?	-1.7%	3.98µM*	3.16µM*
N#C/C(=C/c1ccc2c(c1)OCO2)C(=O)NCCc1c[nH]c2ccccc12	?	14.6µM*	i	?	-12.8%	?
Cc1ccccc1NC(=O)c1ccc(Nc2c([N+](=O)[O-])cc([N+](=O)[O-])c3ccccc23)cc1	6.3%	16.4µM*	i	-2.7%	25.0%	13.3%
O=C(Nc1ccc(CN2CCCCC2)cc1)Nc1ccc(Br)cc1Cl	?	?	13µM*	16.4µM*	23.4%	-12.8%
CCc1cccc(CC)c1NS(=O)(=O)c1ccc2c(c1)CCN2C(=O)C1CC1	.	i	i	.	.	.
COc1ccc(C(=O)Nc2nnc(-c3cccs3)s2)cc1	?	?	5.17µM*	?	20.3%	1.9%
CCc1cc(C(=O)OC)c(NC(=O)c2ccoc2C)s1	-7.8%	i	i	-20.3%	-0.1%	1.0%
